Of roughly 8,800 targets only a part is listed; those with a hit were picked by preference. About 0.5% of all pairs of compound and target were hits.
Experiments:
Assay in all cases: log2 fold change, soluble protein after heating vs DMSO (PISA); higher = thermal stabilisation; K562 lysate, 10 uM; active = over 0.2 and 3.5 SD of the protein, either way, in both replicates (recomputed)
erlotinib = compound: C#Cc1cccc(Nc2ncnc3cc(OCCOC)c(OCCOC)cc23)c1 [erlotinib]
Procedure, shortened: (§1)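 To prepare the extract, K562 pellets were dounce-homogenised in PBS pH 7.4 with 1 mM MgCl2, giving crude material at 1 mg/mL protein. This was treated with 10 μM compound for 30 min, then heated in aliquots for 3 min over 48°C-58°C before pooling and addition of NP-40 to 0.5% at 4°C. Centrifugation at 21,000xg for 90 min left soluble protein in the supernatant, which TMTpro 16plex LC-MS/MS quantified with equalised channel sums. Results are log-two fold changes in thermal stability compared with solvent controls, from duplicates.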

[1] = compound: C/C(=N\NC(=O)C1=CC(=CC=C1)S(=O)(=O)N2CCOCC2)/C3=C(C=CC(=C3)Cl)O
Procedure, shortened: as §1

[2] = compound: C1=CC(=CC=C1C2=NC3=C(N2)C=C(C=C3)C(=O)N)OC4=CC=C(C=C4)Cl
Procedure, shortened: as §1

[3] = compound: C1=CC2=C(C=CC(=C2)/C=C\3/C(=O)NC(=NCC4=CC=CS4)S3)N=C1
Procedure, shortened: as §1

[4] = compound: C1=CC2=NC=CN=C2C=C1/C=C/3\C(=O)NC(=O)S3
Procedure, shortened: as §1

[5] = compound: C1=CC=C(C=C1)C2=NC(=C(N2)C3=CC=NC=C3)C4=CC(=C(C=C4)Cl)O
Procedure, shortened: as §1

[6] = compound: C1=CC=C2C(=C1)C3=NNC4=CC=CC(=C43)C2=O
Procedure, shortened: as §1

[7] = compound: C1CCN(C1)C(=O)NC2=CC=CC(=C2)NC3=NC=C(C(=N3)NCCC4=CN=CN4)Br
Procedure, shortened: as §1

[8] = compound: C1CN(CCC1(CC2=CC=C(C=C2)Cl)N)C3=NC=NC4=C3C=CN4
Procedure, shortened: as §1

IRAK-1-4 Inhibitor I = compound: C1COCCN1CCN2C3=CC=CC=C3N=C2NC(=O)C4=CC(=CC=C4)[N+](=O)[O-] [IRAK-1-4 Inhibitor I]
Procedure, shortened: as §1

ibrutinib = compound: C=CC(=O)N1CCC[C@@H](n2nc(-c3ccc(Oc4ccccc4)cc3)c3c(N)ncnc32)C1 [ibrutinib]
Procedure, shortened: as §1

[9] = compound: CC(=O)c1cnc2ccc(-c3cc(Cl)c(O)c(Cl)c3)nc2c1N[C@H]1CC[C@H](CN(C)C)CC1
Procedure, shortened: as §1

ralimetinib = compound: CC(C)(C)Cn1c(N)nc2ccc(-c3[nH]c(C(C)(C)C)nc3-c3ccc(F)cc3)nc21 [ralimetinib]
Procedure, shortened: as §1

[10] = compound: CC(C)(O)CC(=O)NCCn1ccc2ncnc(Nc3ccc(Oc4cccc(C(F)(F)F)c4)c(Cl)c3)c21
Procedure, shortened: as §1

[11] = compound: CC(C)C1=C2N=C(C=C(N2N=C1)NCC3=CC=CC=C3)NCCCCCCN
Procedure, shortened: as §1

[12] = compound: CC1=C(C(CC(=O)N1)C2=CC=C(C=C2)C(F)(F)F)C(=O)NC3=C(C=C4C(=C3)C=NN4)F
Procedure, shortened: as §1

[13] = compound: CC1=C(C2=C(C=C1)C(=O)C3=CC=CC=C3N2CCCN)C
Procedure, shortened: as §1

[14] = compound: CC1=C(C=C(C=C1)NC(=O)C2=CC(=CC=C2)C(C)(C)C#N)NC3=CC4=C(C=C3)N=CN(C4=O)C
Procedure, shortened: as §1

[15] = compound: CC1=C(C=C(C=C1)NC(=O)C2=CC(=CC=C2)N(C)C)NC(=O)C3=CC=C(C=C3)O
Procedure, shortened: as §1

[16] = compound: CC1=CC=C(C=C1)SC2=C3C=C(SC3=CN=C2)C(=O)N
Procedure, shortened: as §1

Measured: log2 fold change

TRIP13 (UniProt Q15645)
UniProt Q15645, sequence (Q15645 whole entry, looked up): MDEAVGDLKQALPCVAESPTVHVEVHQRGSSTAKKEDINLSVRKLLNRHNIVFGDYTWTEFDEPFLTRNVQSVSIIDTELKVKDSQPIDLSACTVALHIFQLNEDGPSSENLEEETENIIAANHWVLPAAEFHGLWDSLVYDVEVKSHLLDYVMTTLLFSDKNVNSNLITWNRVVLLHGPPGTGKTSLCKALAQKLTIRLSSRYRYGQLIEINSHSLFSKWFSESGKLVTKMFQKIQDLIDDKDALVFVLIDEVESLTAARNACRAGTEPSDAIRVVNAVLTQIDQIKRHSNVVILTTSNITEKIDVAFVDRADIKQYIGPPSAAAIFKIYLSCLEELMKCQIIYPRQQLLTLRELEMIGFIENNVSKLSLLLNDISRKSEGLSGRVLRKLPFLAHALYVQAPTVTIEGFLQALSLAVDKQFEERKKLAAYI
inactive: erlotinib 0.034 | [1] -0.117 | [2] 0.007 | [3] 0.04 | [4] -0.034 | [5] 0.009 | [6] -0.038 | [7] 0 | [8] -0.002 | IRAK-1-4 Inhibitor I 0.005 | ibrutinib -0.025 | [9] -0.013 | ralimetinib 0.039 | [10] 0.023 | [11] -0.022 | [12] -0.004 | [13] 0.006 | [14] 0.029 | [15] 0.045 | [16] 0.001

TCP11L1 (UniProt Q9NUJ3)
UniProt Q9NUJ3, sequence (Q9NUJ3 whole entry, looked up): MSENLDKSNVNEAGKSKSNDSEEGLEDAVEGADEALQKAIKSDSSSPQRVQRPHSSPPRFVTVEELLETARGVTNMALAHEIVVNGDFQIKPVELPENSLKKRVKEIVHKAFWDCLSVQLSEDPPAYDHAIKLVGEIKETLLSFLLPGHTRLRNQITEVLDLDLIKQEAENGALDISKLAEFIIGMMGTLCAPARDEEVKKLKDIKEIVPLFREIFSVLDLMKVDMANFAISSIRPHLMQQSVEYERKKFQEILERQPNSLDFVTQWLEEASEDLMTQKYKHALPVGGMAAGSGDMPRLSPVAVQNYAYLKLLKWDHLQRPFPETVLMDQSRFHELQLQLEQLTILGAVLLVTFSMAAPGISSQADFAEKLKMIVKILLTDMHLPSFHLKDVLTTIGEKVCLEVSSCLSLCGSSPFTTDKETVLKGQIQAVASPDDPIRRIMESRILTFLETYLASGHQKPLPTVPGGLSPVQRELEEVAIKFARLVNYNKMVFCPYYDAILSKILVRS
inactive: erlotinib 0.082 | [1] 0.032 | [2] 0.032 | [3] 0.033 | [4] -0.053 | [5] 0.075 | [6] -0.069 | [7] -0.005 | [8] 0.094 | IRAK-1-4 Inhibitor I 0.001 | ibrutinib 0.026 | [9] -0.033 | ralimetinib -0.093 | [10] -0.061 | [11] -0.045 | [12] -0.032 | [13] -0.052 | [14] -0.008 | [15] 0.02 | [16] -0.008

TESC (UniProt Q96BS2)
UniProt Q96BS2, sequence (Q96BS2 whole entry, looked up): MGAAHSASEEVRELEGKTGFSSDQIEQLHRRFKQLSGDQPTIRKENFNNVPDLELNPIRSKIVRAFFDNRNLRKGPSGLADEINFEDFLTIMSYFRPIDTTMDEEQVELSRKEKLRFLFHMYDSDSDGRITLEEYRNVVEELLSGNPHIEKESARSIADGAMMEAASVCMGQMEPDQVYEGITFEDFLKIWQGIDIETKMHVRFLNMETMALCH
inactive: erlotinib -0.043 | [1] 0.042 | [2] 0.03 | [3] 0.074 | [4] -0.042 | [5] -0.006 | [6] 0.036 | [7] 0.003 | [8] 0.04 | IRAK-1-4 Inhibitor I -0.003 | ibrutinib 0.065 | [9] -0.029 | ralimetinib 0.005 | [10] 0.056 | [11] -0.055 | [12] 0.043 | [13] 0.015 | [14] 0 | [15] -0.013 | [16] -0.077

TMPO (UniProt P42166)
inactive: erlotinib 0.026 | [1] -0.038 | [2] 0.012 | [3] -0.097 | [4] -0.03 | [5] -0.024 | [6] -0.026 | [7] -0.004 | [8] 0.005 | IRAK-1-4 Inhibitor I 0.008 | ibrutinib -0.025 | [9] -0.018 | ralimetinib -0.087 | [10] -0.004 | [11] 0.018 | [12] 0.011 | [13] 0 | [14] 0.024 | [15] 0.047 | [16] -0.026

UBR1 (UniProt Q8IWV7)
inactive: erlotinib 0.01 | [1] 0.058 | [2] -0.055 | [3] -0.002 | [4] 0.026 | [5] 0.015 | [6] -0.016 | [7] -0.047 | [8] 0.008 | IRAK-1-4 Inhibitor I 0.002 | ibrutinib 0.007 | [9] 0.005 | ralimetinib 0.015 | [10] -0.044 | [11] -0.014 | [12] -0.011 | [13] 0.004 | [14] -0.004 | [15] -0.03 | [16] -0.008

TUBB4B (UniProt P68371)
UniProt P68371, sequence (P68371 whole entry, looked up): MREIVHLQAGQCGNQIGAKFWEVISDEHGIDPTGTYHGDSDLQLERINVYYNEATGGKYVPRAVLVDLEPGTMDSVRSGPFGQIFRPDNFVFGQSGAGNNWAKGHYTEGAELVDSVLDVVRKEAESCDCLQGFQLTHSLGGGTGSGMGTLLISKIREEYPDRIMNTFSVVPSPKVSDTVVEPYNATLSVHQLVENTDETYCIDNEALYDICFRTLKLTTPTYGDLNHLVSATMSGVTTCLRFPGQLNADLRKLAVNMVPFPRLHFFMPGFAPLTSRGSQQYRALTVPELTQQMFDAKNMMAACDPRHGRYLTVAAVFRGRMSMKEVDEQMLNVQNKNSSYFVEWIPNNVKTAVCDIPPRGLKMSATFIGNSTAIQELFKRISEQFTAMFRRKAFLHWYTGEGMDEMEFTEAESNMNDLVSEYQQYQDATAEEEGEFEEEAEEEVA
inactive: erlotinib 0.008 | [1] -0.059 | [2] 0.019 | [3] -0.018 | [4] 0.005 | [5] -0.024 | [6] -0.011 | [7] 0.019 | [8] 0.03 | IRAK-1-4 Inhibitor I 0.04 | ibrutinib -0.012 | [9] 0.029 | ralimetinib 0.026 | [10] 0.029 | [11] 0.02 | [12] 0.011 | [13] 0.022 | [14] -0.05 | [15] 0.035 | [16] 0.018

TTI2 (UniProt Q6NXR4)
UniProt Q6NXR4, sequence (Q6NXR4 whole entry, looked up): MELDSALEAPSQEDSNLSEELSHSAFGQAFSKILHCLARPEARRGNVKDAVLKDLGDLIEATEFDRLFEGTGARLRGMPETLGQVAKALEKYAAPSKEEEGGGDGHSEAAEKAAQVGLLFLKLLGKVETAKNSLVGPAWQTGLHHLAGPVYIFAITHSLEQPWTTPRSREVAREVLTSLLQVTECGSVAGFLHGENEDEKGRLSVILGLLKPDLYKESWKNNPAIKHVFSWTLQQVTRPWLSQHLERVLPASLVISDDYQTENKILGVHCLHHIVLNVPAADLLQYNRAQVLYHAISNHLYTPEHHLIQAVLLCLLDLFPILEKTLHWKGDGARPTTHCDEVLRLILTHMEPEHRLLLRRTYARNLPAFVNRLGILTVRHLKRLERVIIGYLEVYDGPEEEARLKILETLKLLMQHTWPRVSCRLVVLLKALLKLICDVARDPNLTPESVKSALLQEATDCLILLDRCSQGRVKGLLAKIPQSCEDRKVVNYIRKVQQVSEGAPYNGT
inactive: erlotinib -0.003 | [1] 0.037 | [2] 0.023 | [3] 0.047 | [4] 0.013 | [5] 0.012 | [6] -0.015 | [7] -0.028 | [8] 0.007 | IRAK-1-4 Inhibitor I 0.014 | ibrutinib 0.012 | [9] 0.016 | ralimetinib 0.019 | [10] -0.062 | [11] -0.004 | [12] -0.009 | [13] 0.018 | [14] -0.009 | [15] -0.015 | [16] -0.017

TERF2IP (UniProt Q9NYB0)
UniProt Q9NYB0, sequence (Q9NYB0 whole entry, looked up): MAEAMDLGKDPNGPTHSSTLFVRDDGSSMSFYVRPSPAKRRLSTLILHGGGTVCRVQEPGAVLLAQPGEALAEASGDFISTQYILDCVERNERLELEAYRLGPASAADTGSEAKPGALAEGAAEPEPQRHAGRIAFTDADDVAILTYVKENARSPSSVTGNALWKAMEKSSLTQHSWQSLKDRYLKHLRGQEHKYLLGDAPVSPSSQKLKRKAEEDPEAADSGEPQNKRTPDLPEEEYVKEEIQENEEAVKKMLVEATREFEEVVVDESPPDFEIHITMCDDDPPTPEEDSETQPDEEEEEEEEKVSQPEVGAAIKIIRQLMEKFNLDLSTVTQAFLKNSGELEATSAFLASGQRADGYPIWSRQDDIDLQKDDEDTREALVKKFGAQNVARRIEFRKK
inactive: erlotinib -0.003 | [1] 0.025 | [2] 0.03 | [3] -0.054 | [4] -0.023 | [5] -0.001 | [6] 0.005 | [7] 0.019 | [8] 0.029 | IRAK-1-4 Inhibitor I 0.009 | ibrutinib 0.02 | [9] -0.012 | ralimetinib 0.025 | [10] -0.049 | [11] -0.047 | [12] 0.004 | [13] -0.004 | [14] -0.008 | [15] -0.005 | [16] 0.003

UGDH (UniProt O60701)
inactive: erlotinib 0.002 | [1] 0.046 | [2] -0.02 | [3] -0.009 | [4] 0.02 | [5] -0.041 | [6] -0.051 | [7] -0.004 | [8] -0.052 | IRAK-1-4 Inhibitor I -0.053 | ibrutinib 0.02 | [9] 0.02 | ralimetinib 0.085 | [10] -0.004 | [11] -0.004 | [12] 0.019 | [14] -0.037 | [15] 0.058 | [16] 0.031
active: [13] 0.215

TECR (UniProt Q9NZ01)
UniProt Q9NZ01, sequence (Q9NZ01 whole entry, looked up): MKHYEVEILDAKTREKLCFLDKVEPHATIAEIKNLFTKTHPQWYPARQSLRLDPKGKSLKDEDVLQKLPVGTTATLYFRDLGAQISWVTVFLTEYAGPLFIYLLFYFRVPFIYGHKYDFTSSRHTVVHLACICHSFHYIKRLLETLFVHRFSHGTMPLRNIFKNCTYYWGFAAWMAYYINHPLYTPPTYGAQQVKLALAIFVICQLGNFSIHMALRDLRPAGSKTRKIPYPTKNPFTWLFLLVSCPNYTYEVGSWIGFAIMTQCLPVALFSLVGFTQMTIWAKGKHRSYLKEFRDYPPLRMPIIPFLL
inactive: erlotinib 0.024 | [1] -0.029 | [2] -0.113 | [3] 0.019 | [4] 0.083 | [5] -0.013 | [6] -0.066 | [7] -0.008 | [8] 0.028 | IRAK-1-4 Inhibitor I 0.038 | ibrutinib -0.003 | [9] 0.037 | ralimetinib 0 | [10] -0.046 | [11] -0.003 | [12] 0.044 | [13] 0.041 | [14] -0.031 | [15] 0.06 | [16] 0.025

TPM3 (UniProt P06753)
UniProt P06753, sequence (P06753 whole entry, looked up): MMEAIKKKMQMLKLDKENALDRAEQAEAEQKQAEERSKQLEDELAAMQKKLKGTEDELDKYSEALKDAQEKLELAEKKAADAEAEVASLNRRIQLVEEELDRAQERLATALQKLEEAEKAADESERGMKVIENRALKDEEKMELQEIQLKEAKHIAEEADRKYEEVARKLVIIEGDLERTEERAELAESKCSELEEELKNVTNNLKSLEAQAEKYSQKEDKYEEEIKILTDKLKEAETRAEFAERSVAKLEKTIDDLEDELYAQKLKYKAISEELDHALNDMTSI
inactive: erlotinib -0.022 | [1] 0.027 | [2] -0.026 | [3] -0.042 | [4] -0.012 | [5] 0.014 | [6] 0.068 | [7] 0.035 | [8] -0.021 | IRAK-1-4 Inhibitor I -0.019 | ibrutinib 0.009 | [9] -0.001 | ralimetinib -0.028 | [10] 0.022 | [11] 0.013 | [12] -0.028 | [13] 0.013 | [14] -0.038 | [15] -0.016 | [16] -0.007

TTC12 isoform 2 (UniProt Q9H892)
UniProt Q9H892, sequence (Q9H892 whole entry, looked up): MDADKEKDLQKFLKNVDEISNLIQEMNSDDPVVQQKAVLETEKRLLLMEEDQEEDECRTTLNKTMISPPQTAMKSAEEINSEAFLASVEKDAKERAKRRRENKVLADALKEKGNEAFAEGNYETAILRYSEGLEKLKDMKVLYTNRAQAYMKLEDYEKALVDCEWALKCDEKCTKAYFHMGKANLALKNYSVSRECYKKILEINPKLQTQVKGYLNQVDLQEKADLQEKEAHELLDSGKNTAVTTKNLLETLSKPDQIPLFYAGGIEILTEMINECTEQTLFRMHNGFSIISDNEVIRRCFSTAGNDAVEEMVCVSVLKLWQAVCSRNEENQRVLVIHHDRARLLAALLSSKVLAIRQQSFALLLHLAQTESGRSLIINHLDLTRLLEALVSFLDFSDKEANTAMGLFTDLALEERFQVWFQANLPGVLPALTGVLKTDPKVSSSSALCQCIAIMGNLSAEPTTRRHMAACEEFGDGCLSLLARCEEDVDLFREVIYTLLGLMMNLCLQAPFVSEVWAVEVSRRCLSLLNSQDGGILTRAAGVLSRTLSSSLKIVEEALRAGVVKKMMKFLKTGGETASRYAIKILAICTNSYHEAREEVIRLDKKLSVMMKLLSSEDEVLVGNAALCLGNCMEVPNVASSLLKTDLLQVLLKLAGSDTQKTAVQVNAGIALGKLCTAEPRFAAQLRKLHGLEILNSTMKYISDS
inactive: erlotinib 0.066 | [1] -0.051 | [2] 0.055 | [3] 0.007 | [4] -0.081 | [5] -0.037 | [6] -0.019 | [7] -0.006 | [8] 0.034 | IRAK-1-4 Inhibitor I 0.231 | ibrutinib -0.002 | [9] -0.073 | ralimetinib 0.053 | [10] 0.128 | [11] -0.032 | [12] -0.049 | [13] -0.042 | [14] 0.037 | [15] -0.14 | [16] -0.003

TBC1D23 (UniProt Q9NUY8)
inactive: erlotinib 0.003 | [1] -0.01 | [2] 0.017 | [3] 0.022 | [4] -0.015 | [5] 0.011 | [6] -0.018 | [7] -0.018 | [8] -0.001 | IRAK-1-4 Inhibitor I 0 | ibrutinib 0.034 | [9] 0.002 | ralimetinib 0.004 | [10] -0.021 | [11] 0.03 | [12] 0.032 | [13] -0.05 | [14] 0.014 | [15] 0.012 | [16] -0.012

TIMELESS (UniProt Q9UNS1)
inactive: erlotinib 0.023 | [1] 0.069 | [2] -0.083 | [3] -0.003 | [4] -0.002 | [5] -0.001 | [6] -0.068 | [7] -0.018 | [8] 0 | IRAK-1-4 Inhibitor I -0.032 | ibrutinib 0.011 | [9] -0.079 | ralimetinib 0.006 | [10] -0.053 | [11] -0.01 | [12] 0.011 | [13] -0.007 | [14] -0.01 | [15] 0.029 | [16] -0.027

TDRD3 isoform 3 (UniProt Q9H7E2)
UniProt Q9H7E2, sequence (Q9H7E2 whole entry, looked up): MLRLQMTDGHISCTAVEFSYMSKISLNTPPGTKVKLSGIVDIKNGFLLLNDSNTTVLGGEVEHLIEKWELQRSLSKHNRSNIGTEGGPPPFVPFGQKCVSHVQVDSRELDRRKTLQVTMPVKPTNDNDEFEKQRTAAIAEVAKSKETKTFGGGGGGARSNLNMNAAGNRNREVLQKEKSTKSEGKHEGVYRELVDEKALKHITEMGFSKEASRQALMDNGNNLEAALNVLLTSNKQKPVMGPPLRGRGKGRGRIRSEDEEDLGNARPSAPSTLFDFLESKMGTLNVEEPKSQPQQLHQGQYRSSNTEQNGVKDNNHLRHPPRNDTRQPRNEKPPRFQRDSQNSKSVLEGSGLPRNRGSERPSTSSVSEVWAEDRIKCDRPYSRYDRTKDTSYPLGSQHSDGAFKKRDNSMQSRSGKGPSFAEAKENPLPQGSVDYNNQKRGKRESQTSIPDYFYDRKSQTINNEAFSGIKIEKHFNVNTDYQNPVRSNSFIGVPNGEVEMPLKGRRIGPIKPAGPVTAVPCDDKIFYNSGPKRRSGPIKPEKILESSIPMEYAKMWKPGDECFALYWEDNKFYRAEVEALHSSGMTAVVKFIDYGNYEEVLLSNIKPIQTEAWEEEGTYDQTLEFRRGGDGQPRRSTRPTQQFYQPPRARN
inactive: erlotinib 0.051 | [1] -0.029 | [2] -0.019 | [3] 0.086 | [4] 0.005 | [5] 0.257 | [6] -0.085 | [7] -0.059 | [8] 0 | IRAK-1-4 Inhibitor I 0.051 | ibrutinib -0.03 | [9] 0.009 | ralimetinib -0.094 | [10] 0.01 | [11] -0.018 | [12] -0.073 | [13] -0.004 | [14] 0 | [15] -0.102 | [16] 0.026

TUBE1 (UniProt Q9UJT0)
UniProt Q9UJT0, sequence (Q9UJT0 whole entry, looked up): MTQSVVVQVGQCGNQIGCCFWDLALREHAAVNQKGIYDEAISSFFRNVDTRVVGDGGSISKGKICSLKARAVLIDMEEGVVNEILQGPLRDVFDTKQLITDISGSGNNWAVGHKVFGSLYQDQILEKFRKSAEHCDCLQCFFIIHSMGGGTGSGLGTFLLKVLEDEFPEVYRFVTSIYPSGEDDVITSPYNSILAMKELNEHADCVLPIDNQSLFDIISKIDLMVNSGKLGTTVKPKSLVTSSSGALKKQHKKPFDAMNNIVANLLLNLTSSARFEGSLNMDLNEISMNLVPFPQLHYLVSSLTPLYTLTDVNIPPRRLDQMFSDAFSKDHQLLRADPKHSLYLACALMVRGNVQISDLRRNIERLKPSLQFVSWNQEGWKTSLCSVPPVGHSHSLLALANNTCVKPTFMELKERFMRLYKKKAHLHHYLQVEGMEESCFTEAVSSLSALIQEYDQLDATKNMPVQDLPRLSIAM
inactive: erlotinib 0.051 | [1] -0.267 | [2] 0.095 | [3] -0.059 | [4] -0.063 | [5] -0.078 | [6] -0.033 | [7] -0.113 | [8] 0.047 | IRAK-1-4 Inhibitor I 0.023 | ibrutinib 0.065 | [9] -0.017 | ralimetinib 0.05 | [10] -0.034 | [11] 0.024 | [12] -0.001 | [13] 0.027 | [14] -0.02 | [15] 0.001 | [16] -0.03
